Data as given in PubChem BioAssay (NCATS).
Values without a mark were called inactive. Activity calls are given as the source filed them. How the calls were made is not given here.

Each compound was assayed on HIV-1 nucleocapsid protein NCp7 (binding to TG oligonucleotide) (assay: HIV Nucleocapsid (AID 346;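 further: potency is for inhibitors that block NC binding and lower polarization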)). Conditions: HIV-1 NC / fluorescein-TGTGTGTG probe, fluorescence polarization.
In short: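 Reagents dispensed (10 nM TG4xF, 100 nM HIV-1 NC), plates spun, compounds pin-transferred, then incubated 1 hr at room temperature before FP imaging. Buffer: Hepes pH 7.5, 250mM NaCl, 1uM ZnCl2, 100 uM TCEP, 5 mM 2-mercaptoethanol.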
Potency means the concentration at half of the fitted maximal effect.

Compound | Potency
COC(=O)N1CCC[C@@]2(CCN(c3ccccc3)C2)C1 | > 20 µM
COc1ccccc1-c1ccc2ncnc(N(C)Cc3ccco3)c2c1 | > 20 µM
COCCn1c(=O)c(C)nc2cnc(Oc3ccccc3)nc21 | > 20 µM
COc1ccc(C(=O)N2CCC3(CC2)CN(c2ccccn2)C3)cc1 | > 20 µM
O=C(c1ccco1)N1CCC[C@@]2(CCN(c3cccc(-c4ccccc4)c3)C2)C1 | > 20 µM
O=c1c(CCc2ccccc2)nc2cnc(N3CCNCC3)nc2n1Cc1cccs1 | > 20 µM
CC(=O)NCCNc1nc(-c2cccnc2)nc2ccccc12 | > 20 µM
O=c1c(CCc2ccccc2)nc2cnc(N3CCOCC3)nc2n1C[C@H]1CCCO1 | > 20 µM
Cc1noc(C)c1-c1cncnc1NCc1ccccc1 | > 20 µM
CS(=O)(=O)Nc1cccc(-c2ccc3ncnc(Nc4ccccc4)c3c2)c1 | > 20 µM
COc1ccc(Oc2ncc3nc(-c4ccccc4)c(=O)n(Cc4cccs4)c3n2)cc1 | > 20 µM
Cc1cccc(CNc2ncnc3ccc(-c4ccccc4C#N)cc23)c1 | > 20 µM
COc1cccc(-c2cc(NCc3cccs3)ncn2)c1 | > 20 µM
Cc1cnc(CNc2cc(-c3ccccc3C)ncn2)cn1 | > 20 µM
CC(=O)N1CCC2(CC1)CCN(c1ccccn1)CC2 | > 4 µM
CN1CCN(c2ncc3nc(-c4ccc(Cl)cc4)c(=O)n(C4CC4)c3n2)CC1 | > 20 µM
Cc1noc(C)c1C(=O)N1CCC[C@@]2(CCN(C(=O)Nc3cccc(F)c3)C2)C1 | > 20 µM
COc1cccc(Nc2ncc3nc(-c4cccs4)c(=O)n(-c4ccccc4)c3n2)c1 | 6.57 µM (active)
O=C(Nc1ccccc1)N1CC2(CCN(C(=O)c3cnccn3)CC2)C1 | > 20 µM
O=c1c(-c2ccc(F)cc2)nc2cnc(N3CCOCC3)nc2n1C[C@H]1CCCO1 | > 20 µM
CN1CCCC2(CCN(C(=O)c3cnccn3)CC2)C1 | > 20 µM
Cn1c(=O)c(CCc2ccccc2)nc2cnc(N3CCNCC3)nc21 | > 20 µM
COc1ccc2[nH]cc(CCNc3ccnc(-c4cccnc4)n3)c2c1 | > 20 µM
COCC(=O)N1CCC2(CCCN(c3ccncc3)C2)CC1 | > 20 µM
COc1cccc(Nc2ncc3nc(-c4ccccc4)c(=O)n(C)c3n2)c1 | > 20 µM
